# Data: PubChem BioAssay (NCATS)
# A number with no mark means an inactive call. For part of these data: Results with a measured potency or affinity are listed apart. Calls of active or inactive are those of the source. The rule behind the calls is not given here. Peptide text beside a SMILES is read from it.
# What was measured:
# [1] = Ebola virus entry assay, green fluorescence channel
# [2] = Ebola virus entry assay, blue channel fluorescence
# Throughout, for efficacy: 0% is about no effect.
Compound,efficacy [1] [%],outcome [2],AC50 [2]
CCCC(=O)OCOC(=O)C1=C(C)NC(C)=C(C(=O)OC)C1c1cccc(Cl)c1Cl (configuration not stated),17.3,inactive,–
O=C1OC(CN2CCOCC2)CN1/N=C/c1ccc([N+](=O)[O-])o1 (configuration not stated),29.1,inactive,–
COc1ccc(C(=O)NCc2ccc(OCCN(C)C)cc2)cc1OC,-7.96,inactive,–
CC1(C)C(C=C(Cl)Cl)C1C(=O)OC(C#N)c1cccc(Oc2ccccc2)c1 (configuration not stated),-14.1,inactive,–
CC(=O)[C@H]1CC[C@H]2[C@@H]3C[C@H](C)C4=CC(=O)CC[C@]4(C)[C@H]3[C@@H](O)C[C@]12C,-17.9,inactive,–
Cc1onc(-c2ccccc2)c1C(=O)Cl,6.34,inactive,–
CC(=O)OCC1=C(C(=O)O)N2C(=O)[C@@H](NC(=O)Cc3cccs3)[C@H]2SC1,-9.53,inactive,–
CC1(C)Oc2ccc(C#N)cc2[C@@H](N2CCCC2=O)[C@@H]1O,-10.5,inactive,–
O=C(OOC(=O)c1ccccc1)c1ccccc1,-19.5,inactive,–
Cc1cc(NS(=O)(=O)c2ccc(N)cc2)no1,21.6,inactive,–
CO[C@@H]1[C@@H](OC(N)=O)[C@@H](O)[C@H](Oc2ccc3c(O)c(NC(=O)c4ccc(O)c(CC=C(C)C)c4)c(=O)oc3c2C)OC1(C)C,15.5,inactive,–
COc1cc(C(=O)NC2CCCNC2)cc(OC)c1OC (configuration not stated),-16,inactive,–
CCNC(=O)[C@@H]1CCCN1C(=O)[C@H](CCCN=C(N)N)NC(=O)[C@H](CC(C)C)NC(=O)CNC(=O)[C@H](Cc1ccc(O)cc1)NC(=O)[C@H](CO)NC(=O)[C@H](Cc1c[nH]c2ccccc12)NC(=O)[C@H](Cc1cnc[nH]1)NC(=O)[C@@H]1CCC(=O)N1 (HELM PEPTIDE1{[Glp].H.W.S.Y.G.L.R.P.[CCN[*:1]]}$$$$V2.0),17.9,inactive,–
O=C(O)c1c(O)c(-c2ccccc2)nc2ccccc12,18,inactive,–
COc1ccc(NS(=O)(=O)c2ccc(N)cc2)nn1,8.59,inactive,–
CC(COc1ccccc1)NN (configuration not stated),-13,inactive,–
CC[N+]1(CC)CCC(OC(=O)C(O)(c2ccccc2)c2ccccc2)C1 (configuration not stated),-22.9,inactive,–
O=C(O)c1cc(=O)c2ccccc2o1,-28.1,inactive,–
Nc1cc(=O)[nH]c(N)n1,-17.6,inactive,–
C[C@]12CC[C@H]3[C@@H](CCC4=CC(=O)CC[C@@H]43)[C@@H]1CC[C@@H]2OC(=O)CCc1ccco1,-14.7,inactive,–
C[C@@H]1CC2=CC(=O)CC[C@@H]2[C@H]2CC[C@@]3(C)[C@@H](CC[C@]3(C)O)[C@@H]21,24.6,inactive,–

Compound,efficacy [1] [%],outcome [2],AC50 [2]
CCN(CCO)CCn1c(Cc2ccccc2)nc2c1c(=O)n(C)c(=O)n2C,27.5,inactive,–
O=C(O)CCCCCCCC(=O)O,17.2,inactive,–
CC(C)(C)CC(C)(C)c1ccc(O)c(-n2nc3ccccc3n2)c1,9.19,inactive,–
CNCCCCOc1ccccc1Cc1ccccc1,68.3,–,5.62 µM (active)
CC(C(=O)O)c1ccc2c(c1)CC(=O)c1ccccc1S2 (configuration not stated),23.3,inactive,–
CN[C@@H]1[C@@H](O)[C@@H](O[C@@H]2[C@H](O)[C@H](O[C@H]3OC(CN)=CC[C@H]3N)[C@@H](N)C[C@H]2N)OCC1(C)O (some centres not stated),-7.04,inactive,–
O=C(CCCN1CCC2(CC1)C(=O)NCN2c1ccccc1)c1ccc(F)cc1,-27.3,–,1.78 µM (active)
Cc1c(C)c2c(c(C)c1O)CCC(C)(COc1ccc(CC3SC(=O)NC3=O)cc1)O2 (configuration not stated),35.5,inactive,–
Cc1cc(=O)n(-c2ccccc2)n1C,-22,inactive,–
N[C@@H](CCC(=O)N[C@@H](CS)C(=O)NCC(=O)O)C(=O)O,-20.9,inactive,–
C[N+](C)(C)CCOC(N)=O,12.2,inactive,–
C=CCn1c(=O)n([C@@H]2O[C@H](CO)[C@@H](O)[C@H]2O)c2nc(N)[nH]c(=O)c21,-17.7,inactive,–
O=C(CO)[C@@H](O)[C@H](O)[C@@H](O)CO,18.6,inactive,–
CC(=O)c1ccc(S(=O)(=O)NC(=O)NC2CCCCC2)cc1,-18.3,inactive,–
O=C(O)CN1C(=O)c2cccc3cccc(c23)C1=O,11.9,inactive,–
O=C(O)Cn1cnnn1,14.2,inactive,–
CN(C)CCN(Cc1ccsc1)c1ccccn1,-18.4,inactive,–
CCCCCCCC(=O)OCC(COC(=O)CCCCCCC)OC(=O)CCCCCCC,8.07,inactive,–
O=C(CCBr)N1CCN(C(=O)CCBr)CC1,10.2,inactive,–
O=C(O)c1ccccc1C(=O)Nc1ccc(S(=O)(=O)Nc2nccs2)cc1,-12.6,inactive,–
CC(=O)Nc1ccc(OC(=O)c2ccccc2OC(C)=O)cc1,-28.5,inactive,–

Compound,efficacy [1] [%],outcome [2],AC50 [2]
c1ccc(CN2CCNCC2)cc1,-15.2,inactive,–
O=C(Oc1ccccc1)c1ccccc1O,-17.4,inactive,–
CCCN1CCCC[C@H]1C(=O)Nc1c(C)cccc1C,17.3,inactive,–
CC(C)=CCC/C(C)=C/CC/C(C)=C/CCC(=O)OC/C=C(\C)CCC=C(C)C,10.8,inactive,–
NS(=O)(=O)c1cc(-c2nn[nH]n2)c(NCc2cccs2)cc1Cl,-20.9,inactive,–
CC(=O)OCC(=O)[C@@]1(O)[C@H](C)C[C@H]2[C@@H]3CCC4=CC(=O)C=C[C@]4(C)[C@@]3(F)[C@@H](O)C[C@@]21C,26.4,inactive,–
CC(=O)OCC[N+](C)(C)C,-18,inactive,–
O=C(O)CCc1nc2ccccc2[nH]1,-21.2,inactive,–
COC(=O)N/N=C/c1c[n+]([O-])c2ccccc2[n+]1[O-],35,inactive,–
CC(=O)Nc1ccc(OCC(O)CNC(C)C)cc1 (configuration not stated),-28.6,inactive,–
O=S(=O)(O)c1ccc2nc(-c3ccccc3)[nH]c2c1,-32.6,inactive,–
O=C(O)c1ccccc1OP(=O)(O)O,11.4,inactive,–
CC[C@H](C)[C@H](N)C(=O)O,-38.6,inactive,–
NCCCC[C@H](N[C@@H](CCc1ccccc1)C(=O)O)C(=O)N1CCC[C@H]1C(=O)O,-19.4,inactive,–
CCCOc1ccc2c(c1)CC[C@@H]1[C@@H]2CC[C@]2(C)C(OC)CC[C@@H]12 (some centres not stated),-11.2,inactive,–
O=C(O)c1[nH]n(-c2ccc(S(=O)(=O)O)cc2)c(=O)c1N=Nc1ccc(S(=O)(=O)O)cc1,23,inactive,–
COc1ccc(-c2ccc3cc(C(=O)O)ccc3c2)cc1C12CC3CC(CC(C3)C1)C2,13,inactive,–
COc1c2occc2cc2ccc(=O)oc12,-15,inactive,–
Cc1c[nH]c2ccccc12,-29.9,inactive,–
COc1ccc2cc1Oc1cc3c(cc1OC)CC[N+](C)(C)[C@H]3Cc1ccc(cc1)Oc1c(OC)c(OC)cc3c1[C@@H](C2)[N+](C)(C)CC3,-25.2,inactive,–
CNC[C@H](O)[C@@H](O)[C@H](O)[C@H](O)CO,-10.6,inactive,–

Compound,efficacy [1] [%],outcome [2],AC50 [2]
CCCCCC=CCC=CCCCCCCCC(=O)OCC,15.2,inactive,–
COCCOC(=O)C1=C(C)NC(C)=C(C(=O)OC(C)C)C1c1cccc([N+](=O)[O-])c1 (configuration not stated),27.1,inactive,–
Nc1ncnc2c1ncn2[C@@H]1O[C@H](COP(=O)(O)O)[C@@H](O)[C@H]1O,14.6,inactive,–
O=S(=O)(O)c1cc(I)c(O)c2ncccc12,29.1,inactive,–
C[C@@H]1CCC[C@H](C)N1,-7.35,inactive,–
Cc1oc(=O)oc1COC(=O)[C@@H]1N2C(=O)[C@@H](NC(=O)[C@H](N)c3ccccc3)[C@H]2SC1(C)C,-26.8,inactive,–
Cc1onc(-c2c(Cl)cccc2Cl)c1C(=O)Cl,-15.7,inactive,–
CN=C(NC#N)NCCSCc1csc(N=C(N)N)n1,-13.8,inactive,–
C[C@]12C=CC(=O)C=C1CC[C@@H]1[C@@H]2C(=O)C[C@@]2(C)[C@H]1CC[C@]2(O)C(=O)CO,-19.9,inactive,–
COc1cc(C)nc(-n2nc(C)cc2OC)n1,-14.1,inactive,–
O=C(O)/C=C(\CC(=O)O)C(=O)O,-11,inactive,–
CCOC(=O)c1ccc(O)cc1,-24.8,inactive,–
CCN[C@H]1CN(CCCOC)S(=O)(=O)c2sc(S(N)(=O)=O)cc21,16.3,inactive,–
CCCc1c(OCCCCc2nn[nH]n2)ccc(C(C)=O)c1O,28.7,inactive,–
O=C(NCCO[N+](=O)[O-])c1cccnc1,-12.5,inactive,–
Cc1cc2c(cc1CC(=O)c1sccc1S(=O)(=O)Nc1onc(C)c1Cl)OCO2,-22.3,inactive,–
CCC(=O)c1c(O)cc(O)cc1O,21.1,inactive,–
CN1CC[C@]23c4c5ccc(O)c4O[C@H]2[C@@H](O)CC[C@H]3[C@H]1C5,13.6,inactive,–
